Among all 220,000 compounds or so, about 910 (0.41%) were called active.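 Rule for the calls: active = primary inhibition above the hit cutoff, then over 50% inhibition at one or more dose response concentrations (cut at about 23% in these data, passing the limit was not always enough); inconclusive = conflicting primary data, or primary hits not chosen for dose response; inactive = low primary inhibition, or under 50% at every dose.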 The list comes from a sample in which actives are over-represented; it also holds similar structures and randomly drawn compounds. Potency and affinity values are given separately.

This assay deals with Aminopeptidase N (Plasmodium falciparum (isolate 3D7)) (UniProt O96935). The experiment in a line: P. falciparum M1AAP inhibitors, biochemical, fluorogenic H-Leu-NHMec substrate, 1536-well (AID 1445).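 Note: plate controls were DMSO full reaction for no effect and no enzyme background for full effect.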 To be noted: recombinant M1AAP, H-Leu-NHMec fluorogenic kinetic assay; at 30 µM, hits give high values unless noted.
Aminopeptidase N (Plasmodium falciparum (isolate 3D7)), sequence (O96935 whole entry, looked up): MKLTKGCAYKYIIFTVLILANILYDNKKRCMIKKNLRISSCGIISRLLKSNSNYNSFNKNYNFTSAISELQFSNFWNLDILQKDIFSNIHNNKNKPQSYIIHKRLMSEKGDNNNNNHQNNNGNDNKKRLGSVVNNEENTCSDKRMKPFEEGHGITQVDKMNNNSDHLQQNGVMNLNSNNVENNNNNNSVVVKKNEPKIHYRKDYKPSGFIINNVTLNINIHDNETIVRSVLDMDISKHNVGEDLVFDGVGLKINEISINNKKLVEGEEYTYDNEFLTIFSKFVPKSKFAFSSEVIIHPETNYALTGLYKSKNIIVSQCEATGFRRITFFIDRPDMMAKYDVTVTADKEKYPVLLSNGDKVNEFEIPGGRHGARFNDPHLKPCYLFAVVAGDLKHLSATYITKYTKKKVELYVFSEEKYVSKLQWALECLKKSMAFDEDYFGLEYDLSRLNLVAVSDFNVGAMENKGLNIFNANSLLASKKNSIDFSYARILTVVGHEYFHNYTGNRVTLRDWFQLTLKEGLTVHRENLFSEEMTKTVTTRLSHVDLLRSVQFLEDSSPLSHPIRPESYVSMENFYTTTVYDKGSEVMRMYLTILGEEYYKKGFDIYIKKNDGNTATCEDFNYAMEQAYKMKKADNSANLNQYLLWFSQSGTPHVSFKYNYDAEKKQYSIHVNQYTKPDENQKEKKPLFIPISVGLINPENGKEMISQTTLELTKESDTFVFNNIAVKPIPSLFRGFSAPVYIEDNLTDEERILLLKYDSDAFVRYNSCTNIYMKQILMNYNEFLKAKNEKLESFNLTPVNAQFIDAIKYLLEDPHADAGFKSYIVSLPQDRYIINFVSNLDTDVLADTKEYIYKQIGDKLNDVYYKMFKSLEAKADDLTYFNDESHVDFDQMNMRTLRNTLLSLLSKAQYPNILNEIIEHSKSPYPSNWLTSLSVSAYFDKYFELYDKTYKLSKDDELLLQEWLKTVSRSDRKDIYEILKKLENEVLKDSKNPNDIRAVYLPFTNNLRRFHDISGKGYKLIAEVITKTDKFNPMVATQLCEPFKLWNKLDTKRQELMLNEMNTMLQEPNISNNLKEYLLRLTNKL
Regarding `O=C(NCCc1ccccc1)C1CCN(c2nc3ccccc3o2)CC1`, the inhibition is 1.06% (inactive).

On to `O=S(=O)(c1ccc2c(c1)OCCO2)N1CCC(n2cnc3cc(F)ccc32)CC1`, for which the inhibition was 2.37% (inactive).

For `O=S(=O)(c1ccc2c(c1)OCCO2)N1CCC(n2nnc3cc(C(F)(F)F)ccc32)CC1`, the inhibition was -4.12% (inactive).

As to `Cc1cc(NC(=O)CSc2nc(C(C)C)nc3c2c(=O)n(C)c(=O)n3C)no1`, the inhibition was 5.47% (inactive).

With `CCCn1nc(C(=O)NCc2ccc3c(c2)OCO3)c2ccccc2c1=O`, the inhibition was 9.46% (inactive).

In the case of `CC(=O)NC(Cc1c[nH]c2ccccc12)C(=O)N/N=C/c1ccccc1` (stereo not given), the inhibition was 2.78% (inactive).

Regarding `Cc1ccc(S(=O)(=O)Nc2ccccn2)cc1[N+](=O)[O-]`, the inhibition is 2.61% (inactive).

Consider `Cc1nc(S/C(=C/c2ccc(-c3cccc(Cl)c3)o2)C(=O)O)n[nH]1`, for which the inhibition is -8.13% (inactive).

On to `O=C(O)C(CC1CCCCC1)N1CCS(=O)(=O)CC1` (stereo not given), for which the inhibition is -6% (inactive).

As for `Cc1ccc(-c2csc(NC(=O)CSc3nc4ccccc4[nH]3)n2)cc1`, the inhibition was 7.06% (inactive).

In the case of `CC12CNCC(C)(CN(C3(O)C(=O)Nc4ccc(Br)cc43)C1)C2=O` (stereo not given), the inhibition is -7.16% (inactive).

Regarding `CC(=O)Nc1cccc(NC(=O)C2CCCN2C(=O)Nc2ccccc2C)c1` (stereo not given), the inhibition was -3.25% (inactive).

As to `Cc1cc(OCc2nn[nH]n2)c2c(C)c(CC(=O)O)c(=O)oc2c1`, the inhibition is 0.25% (inactive).

Regarding `Cc1sc2ncnc(SCC(=O)N3CCC(c4noc5ccc(F)cc45)CC3)c2c1C`, the inhibition is 1.38% (inactive).

For the molecule `CCOc1cc(N2CCOCC2)c(OCC)cc1NC(=O)C(NC(=O)c1ccco1)C(C)C` (stereo not given), the inhibition was 8.28% (inactive).

Take `NC(=O)Cn1c(-c2nonc2N)nc2ccccc21`: the inhibition was 2.36% (inactive).

`Cc1ccc(C)c2[nH]c(=O)c(C(c3nnnn3Cc3ccco3)N3CCc4ccccc4C3)cc12` (stereo not given): the inhibition is 24.6% (active).

On to `Cc1cc(NC(=O)CSc2nnc(-c3ccncc3)n2-c2ccccc2)no1`, for which the inhibition is 10.6% (inactive).

Consider `COc1ccc(NC(=O)CSc2nnc(-c3ccccc3C)n2C)cc1`, for which the inhibition was 27.4% (active).

For the molecule `NC1=C(c2ccc(F)cc2)C(=O)CS1`, the inhibition is -0.25% (inactive).

On to `COc1ccc2[nH]cc(CCN=C3SCC(=O)N3C)c2c1`, for which the inhibition was -3.56% (inactive).

For `CSc1ccc(Cl)c(C(=O)NC2CCCC2)c1`, the inhibition is 1.66% (inactive).

As for `CCOC(=O)c1ccc(NC(=O)CSc2nccn2C)cc1`, the inhibition was 13.7% (inactive).

Turning to `CC(=O)N1CCN(c2ccc(Oc3nnnn3-c3ccccc3)cc2)CC1`, the inhibition is 2.19% (inactive).

With `CN1C(=O)S/C(=C/c2ccccc2OCc2ccc(C(=O)O)cc2)C1=O`, the inhibition is 6.59% (inactive).

Take `CCOP(=O)(OCC)/C(C#N)=C/c1cc(OC)ccc1OC`: the inhibition is 1.01% (inactive).

For the molecule `CCCN1C(=O)/C(=C/c2c(NCCCOC(C)C)nc3c(C)cccn3c2=O)SC1=S`, the inhibition was -6.67% (inactive).

Turning to `O=C(O)C(Oc1ccc2c3c(c(=O)oc2c1)CCC3)c1ccccc1` (stereo not given), the inhibition is 24.2% (active).

For `Cc1nc(SCC(=O)N2c3ccccc3Sc3ccccc32)n[nH]1`, the inhibition is 4.61% (inactive).

As for `COc1cc(/C=C2\SC(=S)N(N3CCOCC3)C2=O)ccc1O`, the inhibition is -11.3% (inactive).

Take `Cc1ccc(N2C(=O)c3ccccc3C2=O)cc1C`: the inhibition was 2.18% (inactive).

For the molecule `CCc1ccc(S(=O)(=O)NCc2csc(C)n2)s1`, the inhibition is 9.49% (inactive).

Take `CCN1CCN(C(c2cc3cc4c(cc3[nH]c2=O)OCO4)c2nnnn2C(C)(C)CC)CC1` (stereo not given): the inhibition is 12.6% (inactive).

Consider `O=C(O)CCc1ccc(-c2ccccc2)n1NC(=O)c1ccco1`, for which the inhibition was 3.09% (inactive).

Consider `CC(C)C1C(C#N)=C(N)Oc2n[nH]c(-c3cccs3)c21` (stereo not given), for which the inhibition is 5.75% (inactive).

As to `CCOc1ccc(-n2c(C)cc(/C=C3/C(=N)N4C(=NC3=O)SN=C4S(C)(=O)=O)c2C)cc1`, the inhibition is 21.4% (inactive).

Take `O=C(NC1CCN(C(=S)NCc2ccco2)CC1)c1ccc(F)cc1`: the inhibition is 14.1% (inactive).

Consider `Cc1ccc2[nH]c(=O)c(CNC(C)C)cc2c1`, for which the inhibition is 11.4% (inactive).

Turning to `Cc1nn(-c2ccccc2)c(Cl)c1/C=N/Nc1nnc(C)c(=O)[nH]1`, the inhibition was -2.22% (inactive).

`O=C(O)C1CCN(C(=O)CSc2nc3ccccc3s2)CC1`: the inhibition was -1.91% (inactive).

As to `COc1cc(NC(=S)N2CCCC(CO)C2)cc(OC)c1` (stereo not given), the inhibition was -7.92% (inactive).

For the molecule `Cn1cc(-c2nnnn2-c2ccc(Cl)cc2)c(=O)c2ccccc21`, the inhibition was -1.66% (inactive).

Take `CC(C(=O)c1c[nH]c(C(=O)N=CN(C)C)c1)c1ncc(C(F)(F)F)cc1Cl` (stereo not given): the inhibition was 0.78% (inactive).

On to `O=C(Nc1cccc(F)c1)c1cc(S(=O)(=O)N2CCOCC2)cs1`, for which the inhibition is 9% (inactive).

Regarding `Cn1cnnc1Sc1ccc(C(=O)OCC(=O)Nc2cc(Cl)cc(Cl)c2)cc1[N+](=O)[O-]`, the inhibition was 3.75% (inactive).

As to `Cc1cccc(C(=O)Nc2sc(C)c(-c3ccccc3)c2C#N)c1`, the inhibition was 3.54% (inactive).

Consider `O=C(CC1(c2ccc(Cl)cc2)C2CC3CC(C2)CC1C3)NCCO` (stereo not given), for which the inhibition was 3.19% (inactive).

Consider `O=S(=O)(Nc1cccnc1)c1ccc(Cl)cc1`, for which the inhibition was 1.51% (inactive).

In the case of `CC1=C(C(=O)N2CCN(c3cc(C)ccc3C)CC2)C2(CCC(C)CC2)OC1=O` (stereo not given), the inhibition is 0.75% (inactive).

In the case of `CCOC(=O)NC(=O)/C(C#N)=N\Nc1cccc(Cl)c1`, the inhibition is 1.92% (inactive).

As to `O=C(CCN1CCOCC1)NNC(=O)/C(=C/c1ccccc1)NC(=O)c1ccccc1`, the inhibition is 5.04% (inactive).

Turning to `CCN(C1=NS(=O)(=O)c2ccccc21)N(CC)S(=O)(=O)c1ccc(C)cc1`, the inhibition is -4.7% (inactive).

In the case of `Cc1ccc(CN2C3CCCC2CC(NC(=O)c2ccc(C)cc2)C3)cc1` (stereo not given), the inhibition is -1.65% (inactive).

Consider `CC1=C(C#N)C(=O)NC(=O)/C1=C/c1ccc(-c2ccc(S(N)(=O)=O)cc2)o1`, for which the inhibition is 28.5% (inactive).

For the molecule `COC(=O)c1c(C)oc2ccc(NS(=O)(=O)c3cccs3)cc12`, the inhibition is 6.82% (inactive).

With `COCCn1c(SCc2cc(C(C)=O)ccc2OC)nc2cc(Cl)ccc2c1=O`, the inhibition was 2.27% (inactive).

Consider `COc1ccc([N+](=O)[O-])cc1N(CC(O)Cn1nnc2ccccc21)S(=O)(=O)c1ccc(C)cc1` (stereo not given), for which the inhibition is 23.6% (active).

As for `O=C1OC(c2cccs2)=N/C1=C\c1ccc(-c2ccccc2Cl)o1`, the inhibition was 15.5% (inactive).

With `O=C(CSc1nnc(SCc2ccccc2)s1)N/N=C/c1ccc(Cl)cc1Cl`, the inhibition was 5.23% (inactive).

As to `COC(=O)c1ccc(COc2ccccc2/C=N/NS(=O)(=O)c2ccccc2)cc1`, the inhibition was 3.52% (inactive).

In the case of `CCn1c(Cc2ccc(OC)cc2)nnc1SCC(=O)NC1CCCCC1`, the inhibition is 5.01% (inactive).

As to `O=C(NN1C(=O)c2cc(Br)ccc2NC1c1cc(Br)cc(Br)c1O)c1ccncc1` (stereo not given), the inhibition was 15.9% (inactive).

As to `O=C(N/N=C/c1ccc(Sc2ccccn2)o1)c1cc2ccccc2cc1O`, the inhibition is 33% (inactive).

As for `Cc1ccc(NS(=O)(=O)Cc2ccccc2)nc1`, the inhibition was 5.38% (inactive).

For `COc1ccccc1N1C(=O)c2ccc(C(=O)Nc3nccs3)cc2C1=O`, the inhibition was 7.44% (inactive).

As for `O=C(O)C(Cc1ccccc1)N1C(=O)/C(=C/c2ccccc2)SC1=S` (stereo not given), the inhibition was 18.4% (inactive).

For the molecule `S=C(Nc1ccc(Br)cc1)N1CCn2cccc2C1c1cccnc1` (stereo not given), the inhibition was 10.1% (inactive).

For the molecule `COc1ccc(C(=O)NC2CCN(C(=S)NCc3ccco3)CC2)cc1`, the inhibition is 4.73% (inactive).

For `Cc1nc(N)sc1C(=O)OCC(C)C`, the inhibition is -4.36% (inactive).

Turning to `O=[N+]([O-])c1ccc2c(c1)oc1ccccc12`, the inhibition was -3.55% (inactive).

`Cc1cc(-c2n[nH]c(=S)n2/N=C/C=C/c2ccccc2)n[nH]1`: the inhibition is 16.6% (inactive).

As to `N#C/C(=C\c1ccccc1OCc1ccc(C(=O)O)cc1)c1ccccc1`, the inhibition is -6.55% (inactive).

As to `C/C(CC(=O)Nc1ccccc1)=N\NC(=O)COc1ccc(C)cc1Br`, the inhibition was 2.81% (inactive).

Turning to `COc1ccc(CNC(=O)c2csc(Cc3ccccc3)n2)cc1`, the inhibition was 2.78% (inactive).

As for `CCOCCCNc1nc2c(C)cccn2c(=O)c1/C=C1\SC(=S)N(CC(C)C)C1=O`, the inhibition was -0.56% (inactive).

Consider `Cc1cc2nc3c(nc2cc1C)C(O)=C3O`, for which the inhibition is 20.8% (inactive).

Regarding `CCOC(=O)C(=O)Nc1nnc(SCc2ccc(F)cc2)s1`, the inhibition was 2.28% (inactive).

Regarding `O=C(NCc1ccc2c(c1)OCO2)C1CCCN1C(=O)Nc1ccc(F)cc1` (stereo not given), the inhibition is 11.2% (inactive).

For `Oc1ccc(Cl)cc1N=Cc1sc2ccccc2c1Cl`, the inhibition was 21% (inactive).

As to `Cc1cc(=O)[nH]c(-c2ccccc2O)n1`, the inhibition is 10.9% (inactive).

As to `COc1ccc(O)c(C2NC(CC(C)C)(C(=O)O)C3C(=O)N(Cc4ccccc4)C(=O)C23)c1` (stereo not given), the inhibition was 13.5% (inactive).

As to `COc1ccc(NC(=O)CSc2nnc(-c3ccccc3C)n2N)cc1`, the inhibition is 3.11% (inactive).

Take `CCN1CC(CN(C)Cc2cn(-c3cccc(C)c3)nc2-c2cccc(F)c2)CC1=O` (stereo not given): the inhibition was 0.42% (inactive).

As for `O=C(c1ccco1)N1CCN(C(c2ccccc2Cl)c2nnnn2Cc2ccco2)CC1` (stereo not given), the inhibition is 2.33% (inactive).

For the molecule `COc1cc2c(cc1NC(=O)c1cc(-c3ccncc3)nc3ccc(C)cc13)oc1ccccc12`, the inhibition is 0.05% (inactive).

On to `Cc1ccc(C2=Nc3ccc(Br)cc3C(c3ccncc3)=NN2)cc1`, for which the inhibition is -0.32% (inactive).

Turning to `CC(C)NC(=O)c1sc2nc3c(c(-c4cccs4)c2c1N)CN(C)CC3`, the inhibition is 5.01% (inactive).

Turning to `COCCCN(C(=O)c1cc2c(s1)CCC2)c1c(N)n(Cc2ccccc2)c(=O)[nH]c1=O`, the inhibition was -2.38% (inactive).

Take `CC(C)=CC(=O)NCCc1ccccc1`: the inhibition was 0.11% (inactive).

On to `COCCN(C(=O)CSc1nnc(Nc2ccccc2F)s1)c1c(N)n(Cc2ccccc2)c(=O)[nH]c1=O`, for which the inhibition is 3.95% (inactive).

With `CC(=O)N(c1ccc2oc(=O)sc2c1)S(=O)(=O)c1cccs1`, the inhibition was 21.6% (inactive).

As for `CCN(CC)Cc1ccc(NC(=O)c2sc3cc(Cl)ccc3c2Cl)cc1`, the inhibition was 5.72% (inactive).

As for `Oc1[nH]c2ccc(Br)cc2c1N=Nc1ccc(C(F)(F)F)cn1`, the inhibition is 4.3% (inactive).

In the case of `CCOc1cc(N2CCOCC2)c(OCC)cc1NC(=O)c1ccc(S(C)(=O)=O)cc1`, the inhibition was 9.02% (inactive).

For `O=C(NCc1cccs1)c1nc2c(nnn2Cc2ccc(F)cc2)c(=O)[nH]1`, the inhibition is 2.78% (inactive).

By inhibition is commonly meant the relative decrease from the control value, in per cent.
